Assay outcomes (PubChem)
Only some compounds are listed: those with a hit (about 10% of all), similar ones and a draw of the others.
HCT116 PTEN-null = growth suppression of PTEN-null HCT116, primary screen, cell-based, CellTiter-Glo | viability, % at 10 µM | HCT116 PTEN-null viability, 60 h; active compounds read low | 1.2% of 140,000 active;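 active = viability at or below a set limit, 4 SD under the median of all tested compounds, cut at about 3.7% in these data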;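 also: PTEN knockout HCT116 line with beta catenin targeted HCT116 as companion control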
p97 inhibitor = inhibitors of human p97 ATPase, primary screen, biochemical | Transitional endoplasmic reticulum ATPase (Homo sapiens), P55072 | recombinant p97 ATPase, Kinase-Glo ATP luminescence, 3 h | inhibition, % at 8 µM | 0.42% of 220,000 active; in the data active = inhibition above about 15%
bCat KO growth = primary screen for growth suppressors in beta-catenin knockout HCT116 cells (colon tumor, human) | 1.5% of 140,000 active | HCT116 beta-catenin knockout viability, CellTiter-Glo, 60 h; active compounds read low | viability, % at 10 µM;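 active = viability at or under a set limit, the compound median less 4 SD, cut at about 6% in these data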
ROMK primary = ROMK potassium channel modulators, primary screen, cell-based, thallium flux, MLSMR library; Tet-inducible ROMK, thallium flux fluorescence; actives lie on both sides; ATP-sensitive inward rectifier potassium channel 1 (Homo sapiens), P48048; 2% of 130,000 active; B-score at 10 µM;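 active = signal ratio slope over the read window, or its plate-corrected B-score, at least 3 SD from the plate mean, either direction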;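 also: B-score of the F/F0 ratio slope over 7 to 12 s after thallium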
Target sequence (P48048 whole entry, looked up): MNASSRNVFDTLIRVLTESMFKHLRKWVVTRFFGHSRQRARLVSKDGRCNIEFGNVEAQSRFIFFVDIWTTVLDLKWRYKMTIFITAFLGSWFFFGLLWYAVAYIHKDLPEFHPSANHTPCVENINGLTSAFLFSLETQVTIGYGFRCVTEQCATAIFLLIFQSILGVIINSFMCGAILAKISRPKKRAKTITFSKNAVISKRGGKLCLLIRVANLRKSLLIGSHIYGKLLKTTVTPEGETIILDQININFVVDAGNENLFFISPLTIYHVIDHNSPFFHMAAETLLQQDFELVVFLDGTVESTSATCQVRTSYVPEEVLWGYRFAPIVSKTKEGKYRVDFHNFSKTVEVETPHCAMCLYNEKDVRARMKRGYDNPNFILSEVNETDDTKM
L major viab = Leishmania major promastigote growth inhibition, primary screen; AID 1063, 2008; Leishmania major promastigotes, resazurin fluorescence viability; 9% of 200,000 active; inhibition, % at 10 µM; in the data active = inhibition above about 50%;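 also: promastigotes grown with compound for 44 hours at 28 °C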
Insulin prom inh = inhibitors of insulin promoter-driven GFP, primary screen, imaging, TRM-6 cells (human fetal islet line), eGFP reporter, cell count; AID 1273, 2008; reporter expression induced with tamoxifen; 0.9% of 130,000 active; inhibition, % at 2 µM;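 active = inhibition above the mean plus 3 SD, with well images judged a real hit on visual review, cut at about 60% in these data, passing the limit was not always enough; inconclusive = inhibition over the cutoff but images rejected on review; inactive = inhibition not above the cutoff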
ROMK hit retest = ROMK channel modulator hit retest, confirmation, cell-based, thallium flux, duplicate, resupplied hits | shares compounds with ROMK primary | fluorescence ratio; active compounds read low | normalized thallium flux (F/F0 slope) at 10 µM | 54% of 3,000 active | AID 1917, 2009;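 active = Flux at 10 µM at least 3 SD below or above vehicle control mean in one or both replicates; inconclusive = no clear call, values can overlap the other calls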
Large screens that a line does not name were inactive (follow-up assays come after a bar, where shown).

N#CC1=C(N)Oc2n[nH]c(-c3cccs3)c2C1c1ccco1 (centres undefined)	ROMK primary -3.5 | ROMK hit retest 0.053
O=S(=O)(c1ccc(Oc2ncnc3scc(-c4ccccc4)c23)cc1)N1CCOCC1	none (no result: ROMK primary)
Cc1cccc(OC(=O)Cn2c(C(F)(F)F)nc3ccccc32)c1	none (no result: Insulin prom inh)
CC1(C)CC(NC(=S)NCc2ccc3c(c2)OCO3)CC(C)(C)N1	none (no result: HCT116 PTEN-null, bCat KO growth, Insulin prom inh)
Cc1cccc(OCc2n(CC(=O)OC3CC(C)CCC3C(C)C)c3ccccc3[n+]2C)c1 (centres undefined)	ROMK primary -6.2, L major viab 100 (no result: HCT116 PTEN-null, bCat KO growth) | ROMK hit retest 0.037
CCc1cccc(CC)c1NC(=O)COC(=O)CC1c2ccccc2CCN1S(=O)(=O)c1ccc(F)cc1 (centres undefined)	ROMK primary -3.8, L major viab 98 | ROMK hit retest 0.06
O=c1cc(-c2ccccc2F)oc2ccccc12	none
CCOC(=O)C1CCCN(c2nc3ccccc3nc2C(C#N)C(=O)OC(C)COC)C1 (centres undefined)	none (no result: Insulin prom inh) | ROMK hit retest inactive
O=C(CCCOc1ccc(Cl)cc1Cl)N/N=C/c1cccc([N+](=O)[O-])c1	none
NC(=O)c1sc(-c2ccsc2)cc1NS(=O)(=O)c1ccc(C(F)(F)F)cc1	none (no result: HCT116 PTEN-null, bCat KO growth, L major viab, Insulin prom inh)
Cc1ccc(Oc2nccc(-c3ccc(Cl)cc3)n2)cc1	none (no result: ROMK primary)
COc1cc(NCCCCCCCN)c2ncccc2c1	HCT116 PTEN-null 2.3, bCat KO growth 1.7, ROMK primary -5.06, L major viab 100.3 | ROMK hit retest 0.0621
CCCN1CCC(NC(=S)Nc2ccc([N+](=O)[O-])cc2)CC1	ROMK primary -4.43, L major viab 82.8 (no result: HCT116 PTEN-null, bCat KO growth, Insulin prom inh) | ROMK hit retest 0.0563
CC(NCC(O)COC1CCC(C(C)(C)C)CC1)c1ccccc1 (centres undefined)	ROMK primary -2.34, L major viab 100.0 (no result: HCT116 PTEN-null, bCat KO growth) | ROMK hit retest 0.058
Cn1c(=O)c2c(nc(N3CCN(c4ccccn4)CC3)n2Cc2ccccc2Cl)n(C)c1=O	none (no result: Insulin prom inh)
Cc1ccc2nc(NC(=O)C3CCN(S(=O)(=O)c4cccnc4)CC3)sc2c1	none (no result: ROMK primary, Insulin prom inh)
CCOC(=O)c1c(CSCc2ccccc2)oc2ccc(O)c(CN(C)C)c12	none (no result: HCT116 PTEN-null, bCat KO growth, ROMK primary, L major viab, Insulin prom inh) | ROMK hit retest 0.061
O=c1c2ccccc2ncn1CCCOc1ccccc1[N+](=O)[O-]	none (no result: ROMK primary)
CCOc1ccc2nc(NC(=O)C(NS(=O)(=O)c3cccc4nsnc34)C(C)C)sc2c1 (centres undefined)	L major viab 52 (no result: ROMK primary, Insulin prom inh) | ROMK hit retest 0.056
CCN1CCc2c(OCC(=O)N3CCCCC3)cccc2C1=O	none (no result: HCT116 PTEN-null, bCat KO growth)
O=c1c([N+](=O)[O-])cc(C(F)(F)F)cn1Cc1c(Cl)cccc1Cl	none (no result: ROMK primary) | ROMK hit retest inactive
O=C(O)c1ccc2c(c1)C1C=CCC1C(c1cc3c(cc1Br)OCO3)N2 (centres undefined)	ROMK primary 4 (no result: HCT116 PTEN-null, bCat KO growth) | ROMK hit retest inactive
Cc1ccc(NC(=O)c2nc(C)n(-c3ccc([N+](=O)[O-])cc3)n2)cc1	none (no result: ROMK primary) | ROMK hit retest inconclusive
O=S(=O)(/N=C(/Nc1ccccn1)c1ccc(Cl)cc1)c1ccc(Cl)cc1	none
COc1ccccc1C(=O)NN=C1CCN(Cc2ccccc2)CC1	none
CCOc1ccc(CN2CCN(Cc3nc4c(s3)CCCC4)CC2CCO)cc1 (centres undefined)	none (no result: HCT116 PTEN-null, bCat KO growth, Insulin prom inh)
CC(C)COc1ccc(C(=O)OC2CC(C)(C)OCC2CN(C)C)cc1 (centres undefined)	ROMK primary -3.7 (no result: Insulin prom inh) | ROMK hit retest 0.055
CCC(Sc1nc2cc3c(cc2c(=O)n1Cc1ccco1)OCO3)C(=O)Nc1ccccc1OC (centres undefined)	none (no result: ROMK primary)
O=C(NCCCN1CCCC1=O)c1cccs1	none (no result: ROMK primary) | ROMK hit retest inactive
O=C(Nc1cccc(NC(=O)c2cccs2)c1)c1ccc2c(c1)OCCO2	none (no result: HCT116 PTEN-null, bCat KO growth)
CCOc1ccc(C2C(C(=O)Nc3cc(C)on3)c3ccccc3C(=O)N2CCN2CCOCC2)cc1 (centres undefined)	ROMK primary -4.13 (no result: HCT116 PTEN-null, bCat KO growth) | ROMK hit retest inactive
Cc1ccc(-n2ncc(C(=O)Nc3cc(Cl)ccc3Cl)c2C2CCNCC2)cc1	ROMK primary -6.2 (no result: HCT116 PTEN-null, bCat KO growth) | ROMK hit retest 0.058
O=C(c1ccc(COc2ccc(Cl)cc2)o1)N1CCN(Cc2ccc3c(c2)OCO3)CC1	none (no result: ROMK primary)
CC(NC(=O)c1cccs1)c1n[nH]c(=S)n1C (centres undefined)	none
O=C(CN1C(=O)NC(c2ccccc2)(c2ccccc2)C1=O)c1c[nH]c2ccccc12	none (no result: HCT116 PTEN-null, bCat KO growth, Insulin prom inh)
CC(C)c1ccc(/C=N/NC(=O)CC(=O)NC2CCCCC2)cc1	ROMK primary -9.2 (no result: HCT116 PTEN-null, bCat KO growth, Insulin prom inh) | ROMK hit retest inactive
O=C(CN(c1ccccc1)S(=O)(=O)c1ccccc1)NCCSc1ccccn1	none (no result: HCT116 PTEN-null, bCat KO growth, Insulin prom inh)
N#C/C(=C\c1cccc([N+](=O)[O-])c1)c1nnc2n1CCCCC2	ROMK primary -4.4, L major viab 61 | ROMK hit retest 0.046
C=CCn1c(SCC(N)=O)nnc1-c1cccc(Br)c1	none (no result: ROMK primary, Insulin prom inh) | ROMK hit retest inactive
C=CCNCCCCOc1ccccc1-c1ccccc1	ROMK primary -3, L major viab 98 | ROMK hit retest 0.062
O=C(Nc1nc2cc3c(cc2s1)OCO3)C1=COCCO1	ROMK primary 2.5 | ROMK hit retest inactive
COc1cc(C)nc(NC(=O)COc2ccc(Cl)cc2C)n1	none (no result: ROMK primary) | ROMK hit retest inconclusive
N#C/C(=C/c1ccncc1)c1nc2ccccc2s1	ROMK primary -3.47 (no result: HCT116 PTEN-null, bCat KO growth) | ROMK hit retest 0.0529
CCN1CC=C2C(C1)C(c1ccc(Cl)s1)C(C#N)=C(N)C2(C#N)C#N (centres undefined)	none (no result: ROMK primary) | ROMK hit retest 0.039
COC(=O)Cn1c2ccc(F)cc2c2nc(C)sc21	none (no result: Insulin prom inh)
COc1ccccc1N(Cc1cc(=O)[nH]c2ccccc12)C(=O)c1ccc([N+](=O)[O-])cc1	none (no result: HCT116 PTEN-null, bCat KO growth, ROMK primary, L major viab, Insulin prom inh)
CSCCC(NS(=O)(=O)c1ccc(C)c(C(=O)O)c1)C(=O)O (centres undefined)	none (no result: HCT116 PTEN-null, bCat KO growth, Insulin prom inh)
CCn1c(=O)c(=O)[nH]c2cc(C(=O)NC3CC3)ccc21	none
C/C(=N\NC(N)=S)c1ccccc1	none (no result: HCT116 PTEN-null, bCat KO growth, L major viab, Insulin prom inh)
Cc1cc(NC(=O)c2cccc(COc3ccc(Br)cc3)c2)no1	none (no result: ROMK primary, Insulin prom inh)
O=C1CSC(c2cccs2)N1c1ccccc1 (centres undefined)	none (no result: ROMK primary, Insulin prom inh)
CCN1CCN(C(=O)c2ccc3c(c2)S(=O)(=O)c2ccccc2C3=O)CC1	ROMK primary 1.5 (no result: HCT116 PTEN-null, bCat KO growth, Insulin prom inh) | ROMK hit retest inactive
COc1ccc(C2CC(C(F)(F)F)n3ncc(C(=O)Nc4c(C)n(C)n(-c5ccccc5)c4=O)c3N2)cc1 (centres undefined)	ROMK primary -6.15 | ROMK hit retest inactive
O=C(N/N=C/c1cn(-c2cccs2)nc1-c1ccccc1)c1ccc(O)cc1	ROMK primary -3.5 | ROMK hit retest 0.059
Cn1nnnc1SCCNCc1ccccc1OCc1ccc(F)cc1	ROMK primary -3.82 (no result: HCT116 PTEN-null, bCat KO growth, Insulin prom inh) | ROMK hit retest 0.0589
CCCCNC(=O)CC1C(=O)N(Cc2ccccc2)C(C)c2nc3ccccc3n21 (centres undefined)	none (no result: Insulin prom inh)
